# The supplement of paper PMC4022240
# ± gives the standard deviation.
# T1: HaloTag-ATRX ADD domain (163-292)
# T1 chain: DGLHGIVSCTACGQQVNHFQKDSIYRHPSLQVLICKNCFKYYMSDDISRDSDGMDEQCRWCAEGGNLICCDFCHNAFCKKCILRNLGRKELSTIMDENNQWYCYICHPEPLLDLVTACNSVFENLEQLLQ
# What was measured:
# Assay in all cases: peptide microarray binding signal (635 nm), min-max normalized on array (fraction of array maximum); higher = stronger binding
# [1] = target: T1, HaloTag-ATRX ADD domain (163-292)
# Outline: (§1)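 Binding signal is the mean intensity of triplicate spots, min-max scaled within each library. Histone 13-mer peptide–cellulose conjugates were spotted in triplicate on nitrocellulose with a Cy3 tracer and blocked overnight at 4°C. Probing lasted 1 h at 4°C, either with biotin-labelled HaloTag reader fusions (10 nM to 1 μM) and streptavidin-Alexa Fluor 647 or with rabbit histone antibodies (1:10,000 to 1:2,000) and anti-rabbit Alexa 647. An Axon GenePix 4000B read signal at 635 nm and misprints at 532 nm.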
# [2] = target: HaloTag-ING2 PHD (mouse Ing2 200-280)
# Outline: as §1
# [3] = target: anti-H3K4me3 antibody ab8580
# Outline: as §1
# [4] = target: anti-H3K9me3 antibody ab8898
# Outline: as §1
# [5] = peptide region: H3 50-62, peptide modifications: H3K56me2 H3T58ph, binder concentration: 1:2,000 dilution
# [6] = peptide region: H3 50-62, peptide modifications: H3K56me2 H3T58ph, binder concentration: 1:10,000 dilution
# [7] = peptide region: H3 73-85, peptide modifications: H3K79ac, binder concentration: 1:2,000 dilution
# [8] = peptide region: H3 73-85, peptide modifications: H3K79ac, binder concentration: 1:10,000 dilution
# [9] = peptide region: H3 73-85, peptide modifications: H3K79ac H3T80ph, binder concentration: 1:2,000 dilution
# [10] = peptide region: H3 73-85, peptide modifications: H3K79ac H3T80ph, binder concentration: 1:10,000 dilution
# [11] = peptide region: H3 50-62, peptide modifications: H3K56me3, binder concentration: 1:2,000 dilution
# [12] = peptide region: H3 50-62, peptide modifications: H3K56me3, binder concentration: 1:10,000 dilution
# [13] = peptide region: H3 50-62, peptide modifications: H3K56me3 H3T58ph, binder concentration: 1:2,000 dilution
# [14] = peptide region: H3 50-62, peptide modifications: H3K56me3 H3T58ph, binder concentration: 1:10,000 dilution
# [15] = peptide region: H3 50-62, peptide modifications: H3K56me1 H3S57ph, binder concentration: 1:2,000 dilution
# [16] = peptide region: H3 50-62, peptide modifications: H3K56me1 H3S57ph, binder concentration: 1:10,000 dilution
# [17] = peptide region: H3 50-62, peptide modifications: H3K56ac H3T58ph, binder concentration: 1:2,000 dilution
# [18] = peptide region: H3 50-62, peptide modifications: H3K56ac H3T58ph, binder concentration: 1:10,000 dilution
# [19] = peptide region: H3 73-85, peptide modifications: H3K79me2, binder concentration: 1:2,000 dilution
# [20] = peptide region: H3 73-85, peptide modifications: H3K79me2, binder concentration: 1:10,000 dilution
# [21] = peptide region: H3 50-62, peptide modifications: H3K56me3 H3S57ph, binder concentration: 1:2,000 dilution
# [22] = peptide region: H3 50-62, peptide modifications: H3K56me3 H3S57ph, binder concentration: 1:10,000 dilution
# [23] = peptide region: H3 50-62, binder concentration: 1:2,000 dilution
# [24] = peptide region: H3 50-62, binder concentration: 1:10,000 dilution
binder,measurement,setting,value
EIRRYQKSTELLI [H3 50-62 E I R R Y Q Kme2 S Tph E L L I],peptide microarray binding signal,"[1]; peptide region: H3 50-62, peptide modifications: H3K56me2 H3T58ph, binder concentration: 50 nM",0.00116 ± 2.9e-05
same,peptide microarray binding signal,"[1]; peptide region: H3 50-62, peptide modifications: H3K56me2 H3T58ph, binder concentration: 500 nM",0.00181 ± 4.2e-05
same,peptide microarray binding signal,"[2]; peptide region: H3 50-62, peptide modifications: H3K56me2 H3T58ph, binder concentration: 10 nM",0.00286 ± 0.00011
same,peptide microarray binding signal,"[2]; peptide region: H3 50-62, peptide modifications: H3K56me2 H3T58ph, binder concentration: 100 nM",0.000992 ± 1.1e-05
same,peptide microarray binding signal,[3]; [5],0.000415 ± 1.5e-05
same,peptide microarray binding signal,[3]; [6],0.000456 ± 4.9e-06
same,peptide microarray binding signal,[4]; [5],0.00199 ± 0.00011
same,peptide microarray binding signal,[4]; [6],0.000923 ± 1.9e-05
EIAQDFKTDLRFQ [H3 73-85 E I A Q D F Kac T D L R F Q],peptide microarray binding signal,"[1]; peptide region: H3 73-85, peptide modifications: H3K79ac, binder concentration: 50 nM",0.003981 ± 1.6e-05
same,peptide microarray binding signal,"[1]; peptide region: H3 73-85, peptide modifications: H3K79ac, binder concentration: 500 nM",0.0121 ± 0.0025
same,peptide microarray binding signal,"[2]; peptide region: H3 73-85, peptide modifications: H3K79ac, binder concentration: 10 nM",0.00537 ± 0.00042
same,peptide microarray binding signal,"[2]; peptide region: H3 73-85, peptide modifications: H3K79ac, binder concentration: 100 nM",0.00298 ± 0.00043
same,peptide microarray binding signal,[3]; [7],0.00166 ± 0.00016
same,peptide microarray binding signal,[3]; [8],0.00428 ± 0.00088
same,peptide microarray binding signal,[4]; [7],0.0114 ± 0.0038
same,peptide microarray binding signal,[4]; [8],0.0106 ± 0.0027
EIAQDFKTDLRFQ [H3 73-85 E I A Q D F Kac Tph D L R F Q],peptide microarray binding signal,"[1]; peptide region: H3 73-85, peptide modifications: H3K79ac H3T80ph, binder concentration: 50 nM",0.000721 ± 1.1e-05
same,peptide microarray binding signal,"[1]; peptide region: H3 73-85, peptide modifications: H3K79ac H3T80ph, binder concentration: 500 nM",0.00171 ± 4.6e-05
same,peptide microarray binding signal,"[2]; peptide region: H3 73-85, peptide modifications: H3K79ac H3T80ph, binder concentration: 10 nM",0.00221 ± 4.4e-05
same,peptide microarray binding signal,"[2]; peptide region: H3 73-85, peptide modifications: H3K79ac H3T80ph, binder concentration: 100 nM",0.000638 ± 7.1e-06
same,peptide microarray binding signal,[3]; [9],0.000491 ± 2.4e-05
same,peptide microarray binding signal,[3]; [10],0.000628 ± 1.8e-05
same,peptide microarray binding signal,[4]; [9],0.000951 ± 3.6e-05
same,peptide microarray binding signal,[4]; [10],0.000865 ± 1.8e-05
EIRRYQKSTELLI [H3 50-62 E I R R Y Q Kme3 S T E L L I],peptide microarray binding signal,"[1]; peptide region: H3 50-62, peptide modifications: H3K56me3, binder concentration: 50 nM",0.00232 ± 0.0002
same,peptide microarray binding signal,"[1]; peptide region: H3 50-62, peptide modifications: H3K56me3, binder concentration: 500 nM",0.0019 ± 6e-05
same,peptide microarray binding signal,"[2]; peptide region: H3 50-62, peptide modifications: H3K56me3, binder concentration: 10 nM",0.00233 ± 2.7e-05
same,peptide microarray binding signal,"[2]; peptide region: H3 50-62, peptide modifications: H3K56me3, binder concentration: 100 nM",0.002268 ± 2.2e-05
same,peptide microarray binding signal,[3]; [11],0.00259 ± 0.0002
same,peptide microarray binding signal,[3]; [12],0.00108 ± 3.8e-05
same,peptide microarray binding signal,[4]; [11],0.0209 ± 0.0092
same,peptide microarray binding signal,[4]; [12],0.00986 ± 0.0031
EIRRYQKSTELLI [H3 50-62 E I R R Y Q Kme3 S Tph E L L I],peptide microarray binding signal,"[1]; peptide region: H3 50-62, peptide modifications: H3K56me3 H3T58ph, binder concentration: 50 nM",0.0015 ± 4e-05
same,peptide microarray binding signal,"[1]; peptide region: H3 50-62, peptide modifications: H3K56me3 H3T58ph, binder concentration: 500 nM",0.00129 ± 3.6e-05
same,peptide microarray binding signal,"[2]; peptide region: H3 50-62, peptide modifications: H3K56me3 H3T58ph, binder concentration: 10 nM",0.00281 ± 8.3e-05
same,peptide microarray binding signal,"[2]; peptide region: H3 50-62, peptide modifications: H3K56me3 H3T58ph, binder concentration: 100 nM",0.0017 ± 4.6e-05
same,peptide microarray binding signal,[3]; [13],0.00109 ± 3.3e-05
same,peptide microarray binding signal,[3]; [14],0.000799 ± 2.2e-05
same,peptide microarray binding signal,[4]; [13],0.00261 ± 0.0003
same,peptide microarray binding signal,[4]; [14],0.001211 ± 1.2e-05
EIRRYQKSTELLI [H3 50-62 E I R R Y Q Kme Sph T E L L I],peptide microarray binding signal,"[1]; peptide region: H3 50-62, peptide modifications: H3K56me1 H3S57ph, binder concentration: 50 nM",0.00125 ± 3.7e-05
same,peptide microarray binding signal,"[1]; peptide region: H3 50-62, peptide modifications: H3K56me1 H3S57ph, binder concentration: 500 nM",0.00143 ± 2.3e-05
same,peptide microarray binding signal,"[2]; peptide region: H3 50-62, peptide modifications: H3K56me1 H3S57ph, binder concentration: 10 nM",0.00209 ± 2.4e-05
same,peptide microarray binding signal,"[2]; peptide region: H3 50-62, peptide modifications: H3K56me1 H3S57ph, binder concentration: 100 nM",0.00085 ± 2.5e-05
same,peptide microarray binding signal,[3]; [15],0.000264 ± 7.4e-06
same,peptide microarray binding signal,[3]; [16],0.000342 ± 3.8e-06
same,peptide microarray binding signal,[4]; [15],0.000861 ± 8.7e-05
same,peptide microarray binding signal,[4]; [16],0.000519 ± 5.6e-06
EIRRYQKSTELLI [H3 50-62 E I R R Y Q Kac S Tph E L L I],peptide microarray binding signal,"[1]; peptide region: H3 50-62, peptide modifications: H3K56ac H3T58ph, binder concentration: 50 nM",0.00141 ± 1.8e-05
same,peptide microarray binding signal,"[1]; peptide region: H3 50-62, peptide modifications: H3K56ac H3T58ph, binder concentration: 500 nM",0.001381 ± 1.3e-05
same,peptide microarray binding signal,"[2]; peptide region: H3 50-62, peptide modifications: H3K56ac H3T58ph, binder concentration: 10 nM",0.002924 ± 2.8e-05
same,peptide microarray binding signal,"[2]; peptide region: H3 50-62, peptide modifications: H3K56ac H3T58ph, binder concentration: 100 nM",0.00149 ± 1.5e-05
same,peptide microarray binding signal,[3]; [17],0.0004719 ± 4.7e-06
same,peptide microarray binding signal,[3]; [18],0.000514 ± 5.5e-06
same,peptide microarray binding signal,[4]; [17],0.000468 ± 1.8e-05
same,peptide microarray binding signal,[4]; [18],0.00104 ± 5.9e-05
EIAQDFKTDLRFQ [H3 73-85 E I A Q D F Kme2 T D L R F Q],peptide microarray binding signal,"[1]; peptide region: H3 73-85, peptide modifications: H3K79me2, binder concentration: 50 nM",0.002539 ± 2.2e-05
same,peptide microarray binding signal,"[1]; peptide region: H3 73-85, peptide modifications: H3K79me2, binder concentration: 500 nM",0.00633 ± 0.00033
same,peptide microarray binding signal,"[2]; peptide region: H3 73-85, peptide modifications: H3K79me2, binder concentration: 10 nM",0.00281 ± 3.1e-05
same,peptide microarray binding signal,"[2]; peptide region: H3 73-85, peptide modifications: H3K79me2, binder concentration: 100 nM",0.00376 ± 0.00014
same,peptide microarray binding signal,[3]; [19],0.00106 ± 6.2e-05
same,peptide microarray binding signal,[3]; [20],0.00097 ± 2e-05
same,peptide microarray binding signal,[4]; [19],0.0117 ± 0.004
same,peptide microarray binding signal,[4]; [20],0.00709 ± 0.00024
EIRRYQKSTELLI [H3 50-62 E I R R Y Q Kme3 Sph T E L L I],peptide microarray binding signal,"[1]; peptide region: H3 50-62, peptide modifications: H3K56me3 H3S57ph, binder concentration: 50 nM",0.00122 ± 2.2e-05
same,peptide microarray binding signal,"[1]; peptide region: H3 50-62, peptide modifications: H3K56me3 H3S57ph, binder concentration: 500 nM",0.00224 ± 0.0003
same,peptide microarray binding signal,"[2]; peptide region: H3 50-62, peptide modifications: H3K56me3 H3S57ph, binder concentration: 10 nM",0.00251 ± 0.0001
same,peptide microarray binding signal,"[2]; peptide region: H3 50-62, peptide modifications: H3K56me3 H3S57ph, binder concentration: 100 nM",0.00142 ± 0.00012
same,peptide microarray binding signal,[3]; [21],0.00238 ± 0.00081
same,peptide microarray binding signal,[3]; [22],0.00177 ± 5e-05
same,peptide microarray binding signal,[4]; [21],0.0141 ± 0.011
same,peptide microarray binding signal,[4]; [22],0.0094 ± 0.0038
EIRRYQKSTELLI [H3 50-62 E I R R Y Q K S T E L L I],peptide microarray binding signal,"[1]; peptide region: H3 50-62, binder concentration: 50 nM",0.00599 ± 0.00033
same,peptide microarray binding signal,"[1]; peptide region: H3 50-62, binder concentration: 500 nM",0.0144 ± 0.00044
same,peptide microarray binding signal,"[2]; peptide region: H3 50-62, binder concentration: 10 nM",0.00859 ± 0.00029
same,peptide microarray binding signal,"[2]; peptide region: H3 50-62, binder concentration: 100 nM",0.00149 ± 5.6e-05
same,peptide microarray binding signal,[3]; [23],0.00017 ± 3.2e-06
same,peptide microarray binding signal,[3]; [24],0.00514 ± 0.0014
same,peptide microarray binding signal,[4]; [23],0.00299 ± 0.00025
same,peptide microarray binding signal,[4]; [24],0.00288 ± 7.4e-05
